Assay results as given in PubChem BioAssay AID1347171 (National Center for Advancing Translational Sciences (NCATS), 2019).
Inconclusive results are not listed. Calls of active or inactive are those of the source. Calls come from the whole dose curve; as a rule, active = well fitted inhibition curve with a large enough effect; inconclusive = small, poorly fitted or top-dose-only effect; inactive = no such curve, though single readings can be large or run the other way.

Experiment: Orthogonal mCherry assay for qRT-PCR qHTS of selected Zika virus inhibitors
Conditions: Vero cells, ZIKV-mCherry infection imaging, 48-72 h; series mostly up to 32.6 µM; activity change, negative = inhibition: at the top concentration
Excerpt: Description: Assay Submitters (PI): Avindra Nath, Ph.D., National Institute of Neurological Disorders and Stroke (NINDS), Bethesda, MD Radhakrishnan Padmanabhan, Ph.D., Georgetown University (GU), Washington D.C. Zika Virus causes congenital defects, including microcephaly and is associated with Guillain-Barre syndrome, eningoencephalitis and myelitis in infected adult. […] Using a target-based approach, we hope to establish a screening paradigm to uncover novel, cell-active NS2B-NS3 protease (Zika Virus) specific inhibitors from NCATS' collection of small molecules using qHTS. […] Four assay panel was created to identify potential Zika Virus inhibitors. Namely, (1) GU unlinked NS2B-NS3 AMC tagged protease qHTS, (2) GU unlinked NS2B-NS3 Rhodamine tagged protease qHTS, (3) NINDS linked NS2B-NS3 AMC tagged protease qHTS, (4) NINDS linked NS2B-NS3 Rhodamine tagged protease qHTS. Inhibitors of the Zika virus primary screens are confirmed using qRT-PCR secondary assays, mCherry orthogonal assay, and Vero cells viability counterscreen. Early Translation Branch (ETB) National Center for Advancing Translational Sciences (NCATS), Rockville, MD National Institute of Health (NIH), Bethesda, Maryland
384 well ZIKV-mCherry Assay: We have developed a new orthogonal imaging assay in 384-well plate format, which uses recombinant virus ZIKV-mCherry in Vero cells. Briefly, 30 microL of Vero cells derived from a green monkey cell line, were dispensed by Multidrop Dispenser into a clear solid bottom black 384 well plate (ultracarrier, Perkin Elmer LifeSciences) at a concentration of 5,000 cells per well. The plate was incubated overnight in a CO2 incubator at 37 degrees C. Compounds were delivered as a 126 nL DMSO solution by Kalypsys pintool transfer. Following compound transfer, 10 microL of ZIKV-mCherry was added at an MOI of 1 and incubated in a CO2 incubator for 48-72 hrs at 37 degrees C. After sufficient incubation of infected cells in test plates, 8 microL of 32% PFA was dispensed into assay plates to fix cells and incubated for 20 min at room temperature. Plates were washed 3 times with PBS using BioTek EL406 microplate washer/dispenser. After washing, 30 microL of PBS with 0.01% TX-100 containing Hoechst dye was dispensed into the each well of the plates for nuclear staining. 384-well plates were imaged on an automated, widefield high content imager (INCell 2200, GE Healthcare) using a 10x/0.45 NA lens and standard DAPI (nuclear stain) and mCherry (cy5) excitation and emission filters. The TIFFs were quantitated using the canned Multi Target Analysis protocol (GE Investigator Workstation software v3.7.2). Briefly, nuclei from the DAPI channel were identified using top hat segmentation and a sensitivity setting of 96 and minimum size area of 35 microm2. A recombinant Zika viral infection was monitored in the Cy5 channel (cells) using a 2 microm collar dilation from the nuclear bitmap. mCherry objects with an average nuclear RFU intensity above 450 (3 stdev above mean negative control wells) were considered "mcherry positive" and data was analyzed by percent infection rate.

Potency, active:
Oc1cccc(-c2c3nc(c(-c4cccc(O)c4)c4ccc([nH]4)c(-c4cccc(O)c4)c4nc(c(-c5cccc(O)c5)c5ccc2[nH]5)CC4)C=C3)c1 7.08 µM
COc1cccc(-n2nc(C(=O)O)cc2-c2ccc(C3CCCCC3)c(Cl)c2)c1 25.1 µM
CC(C)c1onc(-c2c(Cl)cccc2Cl)c1COc1ccc(/C=C/c2cccc(C(=O)O)c2)c(Cl)c1 25.1 µM
CN(Cc1ccc(C(=O)O)cc1)c1ccc(OCc2c(-c3c(Cl)cccc3Cl)noc2C2CC2)nc1C(F)(F)F 14.1 µM
Nc1ncnc2c([C@@H]3N[C@H](CO)[C@@H](O)[C@H]3O)c[nH]c12 14.1 µM
Cc1cccc(C)c1NS(=O)(=O)c1ccc(NS(=O)(=O)c2ccc3c(c2)OCCO3)cc1 3.55 µM

Activity change, negative = inhibition, inactive:
CC1(C)CCC(CN2CCN(c3ccc(C(=O)NS(=O)(=O)c4ccc(NCC5CCOCC5)c([N+](=O)[O-])c4)c(Oc4cnc5[nH]ccc5c4)c3)CC2)=C(c2ccc(Cl)cc2)C1 288%
COc1c(C)c2c(c(O)c1C/C=C(\C)CCC(=O)O)C(=O)OC2 -80.8%
N#CC1C(=O)Nc2scc(-c3ccc(-c4ccccc4O)cc3)c2C1=O (centres undefined) -51%
Cc1cc(C(C#N)c2ccc(Cl)cc2)c(Cl)cc1NC(=O)c1cc(I)cc(I)c1O (centres undefined) -28.4%
Cc1ccc(-n2[nH]c(C)c(N=Nc3cccc(-c4cccc(C(=O)O)c4)c3O)c2=O)cc1C 539%
CC(C)=CCc1c2c(c3occ(-c4ccc(O)c(O)c4)c(=O)c3c1O)C=CC(C)(C)O2 -39%
CC(C)c1cc(C(C)C)c(CC(=O)NS(=O)(=O)Oc2c(C(C)C)cccc2C(C)C)c(C(C)C)c1 -70.7%
Cc1cc2c(C(C)C)c(O)c(O)c(C=O)c2c(O)c1-c1c(C)cc2c(C(C)C)c(O)c(O)c(C=O)c2c1O -104%
CC[C@H](C)[C@H]1O[C@]2(CC[C@@H]1C)C[C@@H]1C[C@@H](C/C=C(\C)[C@@H](O[C@H]3C[C@H](OC)[C@@H](O[C@H]4C[C@H](OC)[C@@H](O)[C@H](C)O4)[C@H](C)O3)[C@@H](C)/C=C/C=C3\CO[C@@H]4[C@H](O)C(C)=C[C@@H](C(=O)O1)[C@]34O)O2 3.23%
O=C(Nc1ccc([N+](=O)[O-])cc1Cl)c1cc(Cl)ccc1O -81.4%
O=C1NC(=O)/C(=C/c2ccc3c(c2)OC(F)(F)O3)S1 0.686%
Nc1ccn([C@@H]2O[C@H](CO)[C@@H](O)C2(F)F)c(=O)n1 -78.4%
COc1ccc(NS(=O)(=O)c2ccc(NS(=O)(=O)c3ccc4c(c3)OCCO4)cc2)cc1 -5.78%
CC(C)c1ccc2c(c1)c(SC(C)(C)C)c(CC(C)(C)C(=O)O)n2Cc1ccc(Cl)cc1 -24.6%
CC1=C(C(=O)OCc2ccccc2)C(c2ccc(-c3ccccc3)cc2)NC(=O)N1CCCCCC(=O)O (centres undefined) -69.4%
Cc1cc(NC(=O)c2ccc(Cl)c(Cl)c2)ccc1-c1cc2ccccc2oc1=O 33.7%
Oc1cc2ccccc2c2ccccc12 8.44% [at 65.2 µM]
COc1cc2c(c(O)c1OC/C=C(\C)CC/C=C(/C)CCC=C(C)C)CN(C(CCC(=O)O)C(=O)O)C2=O (centres undefined) -21.6% [at 16.3 µM]
